Measured values: PubChem BioAssay AID540259 (Broad Institute, 2011)
Results with a measured potency or affinity are listed apart. Activity calls are given as the source filed them.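 The calls were made as follows: active = cell killing, meaning signal decrease, with fitted half-maximal dose at or below ten times the top valid tested dose; inconclusive = poor fit, or flat curve with 30 to 70% signal loss; inactive = the rest.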

assay: HeLa cell cytotoxicity, dose response, cytotoxicity control for MITF activator project, CellTiter-Glo luminescence, cherry-pick samples (AID 540259); conditions: HeLa viability, CellTiter-Glo ATP luminescence, 24 h; series mostly up to 35 µM; activity change, negative = cytotoxicity: at the top concentration;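 also: 0% = DMSO neutral control and -100% = mitoxantrone positive control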

SMILES | activity change, negative = cytotoxicity
O=C(c1nnc(-c2ccc(Cl)cc2)o1)C1CCCC1 | 10.8% (inactive)
Cc1ccc(NC(=O)CCCc2ccccc2)nc1 | 0.518% (inactive)
CCN(CC)S(=O)(=O)c1cc(C(=O)Nc2cc(C)[nH]n2)ccc1Cl | 0.409% (inactive)
O=c1c2ccccc2oc2cc(NCCCn3ccnc3)ccc12 | -2.6% (inactive)
Nc1ncccc1OCc1ccc(Br)cc1 | -6.3% (inactive)
CC(=O)N1N=C(c2ccc(C)cc2)OC1c1ccc(Br)cc1 (stereo unspecified) | 1.6% (inactive)
CSCC[C@H](NC(=O)[C@@H]1Cc2ccccc2CN1)C(=O)NC[C@H]1CC[C@H](C(=O)O)CC1 | 15.4% (inactive)
COc1ccc(/C(N)=N/OC(=O)c2cccs2)cc1OC | -1.87% (inactive)
CCCCCc1ccc(-c2ccc(OC)cc2)nc1 | 4.7% (inactive)
CC(=O)c1sc(NC(=O)c2ccccc2F)nc1-c1ccccc1 | 11% (inactive)
COc1ccc(-c2c(C)nc3c(-c4ccsc4)cnn3c2N)cc1 | 0.683% (inactive)
CCN(CC)C(=O)c1cc(-c2ccc(Br)cc2)on1 | 1.25% (inactive)
COC(=O)c1cn(CC(=O)NCc2cccs2)c2ccccc12 | 21.6% (inactive)
Nc1ccc(-c2nnc(-c3ccc(N)cc3)o2)cc1 | 6.98% (inactive)
COc1ccc(-c2ccc3oc(-c4ccsc4)cc(=O)c3c2)cn1 | 9.06% (inactive)
CNC(=O)C(=O)Nc1nc(C23CC4CC(CC(C4)C2)C3)cs1 | 1.59% (inactive)
COC(=O)Cn1c(=NC(=O)c2ccc(Cl)s2)sc2cc(C)ccc21 | -6.41% (inactive)
COc1cc(/C=C/c2noc(-c3ccccc3O)n2)ccc1OC(C)=O | -3.83% (inactive)

SMILES | activity change, negative = cytotoxicity
Clc1ccc(SCc2cn3ccccc3n2)cc1 | 7.64% (inactive)
CC(=O)NCCC1CCCCN1C(=O)c1cc(COc2cc(C)ccc2C)on1 (stereo unspecified) | 4.53% (inactive)
CC(C)(C)c1ccc(SCCc2ccccn2)cc1 | 10.3% (inactive)
Cc1nnc(NC(=O)c2ccc(N3CCCC3=O)cc2)s1 | 6.95% (inactive)
O=C(Nc1ccccc1)Nc1ccc2nnsc2c1 | -3.18% (inactive)
CCn1c(C(=O)NC2CCC(C)CC2)cc2sccc21 (stereo unspecified) | -2.55% (inactive)
c1ccc2c(Nc3nnc(-c4ccncc4)s3)cccc2c1 | 0.946% (inactive)
COC(=O)c1ccc(Nc2ncnc3sccc23)cc1 | 11.5% (inactive)
COc1ccc(-c2cn(CC3CCCCC3)nn2)cc1 | 6.96% (inactive)
Cc1ccc(C2=NN(S(C)(=O)=O)C(c3cccs3)C2)cc1 (stereo unspecified) | -4.21% (inactive)
Fc1cc(Br)ccc1COc1ccc(-c2nnco2)cc1 | 6.77% (inactive)
O=C(Cc1cccs1)NCc1ccc(Cl)cc1Cl | 19.9% (inactive)
COc1ccc2sc(NCc3ccccc3)nc2c1 | 0.849% (inactive)
NC(=O)c1cnn(-c2cc(Oc3ccccc3)ncn2)c1N | 5.25% (inactive)
COc1ccccc1/C=C/C=N/n1c(-c2ccccn2)n[nH]c1=S | 2.88% (inactive)
O=C(c1cc(COc2ccc(F)cc2Cl)on1)N1CCCCCC1 | -8.23% (inactive)
CC(C)CNC(=O)C1CCN(Cc2ccc(OCc3ccccc3)cc2)CC1 | -2.62% (inactive)
Cc1ccc(/C=N/N2C(=O)c3ccccc3NC2c2ccc(C)cc2)cc1 (stereo unspecified) | -11.9% (inactive)
